PubChem BioAssay (Tox21)
Inconclusive results are not listed. Entries that show only a call come without a potency. The source holds several records for some structures; these can differ, active in one and inactive in another. Activity calls are given as the source filed them. Calls come from the whole dose curve; as a rule, active = well fitted activation curve with a large enough effect in the repeat runs; inconclusive = weak or mixed curves; inactive = flat fitted curve, though single readings scatter.

Assay: A CellTox Green Cytotoxicity Assay to monitor cytotoxicity in HepG2 cells - 8 hour (AID 1224890); note: nearly all actives have a fitted effect of over 45% in size
Details: CellTox Green fluorescence; series mostly up to 76.8 µM
From the text: National Center for Advancing Translational Sciences [NCATS]
NIH Chemical Genomics Center [NCGC]
U.S. Environmental Protection Agency [EPA]
National Institutes of Environmental Health Sciences [NIEHS]
National Toxicology Program [NTP]
Cell-based models are critical for drug discovery. Determining the natural cytotoxic effects resulting from test compounds is an essential research activity. A CellTox Green Cytotoxicity Assay to monitor cytotoxicity in real time of continues cell culture during 40 hours of the compound treatment was used to screen Tox21 10K library compounds in HepG2 cells. CellTox Green Cytotoxicity Assay is a nonlytic, homogeneous, biofluorescent method to measure cytotoxicity in cell culture after experimental manipulation. The assay system uses a proprietary asymmetric cyanine dye that is excluded from viable cells but preferentially stains the dead cell's DNA. […] Viable cells produce no appreciable increases in fluorescence. Therefore, the fluorescence signal produced by the binding interaction with dead cell DNA is proportional to cytotoxicity.
The mixture of HepG2 cell suspension and reagents were dispensed at 600cells/6 ul/well in 1536-well tissue culture treated black solid bottom plates using a Multidrop dispenser. After the assay plates were incubated at a 37 C/5% CO2 incubator for 5 hours, 23 nL of compounds dissolved in DMSO, positive and negative controls was transferred to the assay plate by a pintool work station. The plates were incubated at 37 C for 40 hours. The fluorescence intensity were measured at 0h, 8h, 16h, 24h, 32h and 40h time points using ViewLux plate reader during compound treatment.
Potency is the fitted concentration of half-maximal effect.

SMILES	Potency
NNc1ccccc1	inactive
CNC(=O)Oc1cccc2ccccc12	inactive
Cc1ccccc1N	inactive
CCCCCCCCCCCCCCCCCC(=O)O	inactive
Sc1ccccc1	inactive
Clc1cnc(Oc2ccc(Oc3ncc(Cl)cc3Cl)cc2)c(Cl)c1	inactive
CCOP(=S)(OCC)Oc1cc(C)nc(C(C)C)n1	inactive
C[C@H]1C(=O)O[C@@H]2CCN3CC=C(COC(=O)[C@](C)(O)[C@]1(C)O)[C@H]23	inactive
CCNc1nc(Cl)nc(NC(C)C)n1	inactive
CN(C)CCC#N	inactive
c1ccc2c(c1)CCCC2	inactive
Cc1ccc(N)cc1	inactive
Cc1ccc(O)c(C)c1	inactive
C/C=C/c1ccc2c(c1)OCO2	inactive
Cc1cccc(N)c1C	inactive
Nc1cccc(Cl)c1	inactive
CN(C)C(=O)C(c1ccccc1)c1ccccc1	inactive
COc1nc(NC(C)C)nc(NC(C)C)n1	inactive
Cc1cccc(C)c1NC(=O)CN1CCCC1=O	inactive
Nc1ccc(N)cc1	inactive

SMILES	Potency
C=CC(=O)OCCCCCC(C)C	inactive
CC(=O)/C=C/c1ccccc1	inactive
FC(F)(F)c1ccc(Cl)cc1	inactive
C=CC(=O)OCC(CC)CCCC (stereo not given)	inactive
COS(=O)(=O)OC	inactive
OC[C@@H](O)[C@H]1O[C@@H]2O[C@H](C(Cl)(Cl)Cl)O[C@@H]2[C@H]1O	inactive
OCCCCO	inactive
COC(C)(C)CCCC(C)C/C=C/C(C)=C/C(=O)OC(C)C (stereo not given)	inactive
COP(=S)(OC)Oc1ccc(SC)c(C)c1	inactive
[N-]=[N+]=CC(=O)OC[C@H](N)C(=O)O	38.9 µM (active) and inactive
O=C(O)C(Br)Br	inactive
Cc1cccc(N)c1	inactive
CC(C)CCCCCCOC(=O)c1ccccc1C(=O)OCCCCCCC(C)C	inactive
Cl/C=C/Cl	inactive
Nc1cc(Cl)cc(Cl)c1	inactive
CC12CC1(C)C(=O)N(c1cc(Cl)cc(Cl)c1)C2=O (stereo not given)	inactive
COC(=O)Nc1cccc(OC(=O)Nc2cccc(C)c2)c1	inactive
Cc1ccc(N=C=O)cc1N=C=O	inactive
O=C(O)C1C(C(=O)O)C2(Cl)C(Cl)=C(Cl)C1(Cl)C2(Cl)Cl (stereo not given)	inactive
CNCC(O)c1ccc(O)cc1 (stereo not given)	inactive
